Dicer processing: human Dicer pre-microRNA cleavage inhibition | Q9UPY3 | cat-ELCCA pre-miR-21 Dicer processing, chemiluminescence; hits give high values | z-score at 25 µM | hit rate 6% among 47,000 | AID 1347074; in the data active = z-score above about 3, passing the limit was not always enough;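 note: higher signal means more uncleaved substrate so more Dicer inhibition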
Of the large screens only hits and unclear results are named; the others gave an inactive call. This is one part of a sample in which hits are shown more often than they occur.

C=C(C)Cn1c(CN2CCOCC2)nc2c1c(=O)n(C)c(=O)n2C	none
COC(=O)c1ccccc1NC1SC(=O)N(c2ccccc2)C1=O (configuration not stated)	none
O=C(O)CCS(=O)(=O)CCC(=O)O	none
CC(C)Cn1c(NC2CCCCC2)nc2c1c(=O)[nH]c(=O)n2C	none
CC(=Nc1ccccc1)c1cccs1	none
C=CCn1c(SC(C(C)=O)C(=O)OCC)nnc1-c1ccncc1 (configuration not stated)	none
COc1ccc(OCC(=O)Nc2ncccn2)cc1	none
CN(C)c1ccc(-c2nnc(SCc3ccccc3)o2)cc1	none
Clc1ccc(C2=NCCc3sccc32)cc1	none
CCOCCOC(=O)COc1ccc2c(=O)c(-c3ccc(Cl)cc3)coc2c1	Dicer processing 3.45
O=C(NCc1ccco1)c1nn2c(c1Cl)NC(c1ccc(F)cc1)CC2C(F)(F)F (configuration not stated)	Dicer processing 4.88
Cc1cc(C)c2c3c(sc2n1)C(c1ccc(F)c(F)c1)C(C#N)=C(N)O3 (configuration not stated)	none
O=C(CSc1nc(-c2cccs2)cc(C(F)(F)F)n1)Nc1cccnc1	none
CCCOC(=O)C1=C(C)NC2=C(C(=O)CC(C)(C)C2)C1c1cccnc1 (configuration not stated)	none
Cc1ccc(N2C(=O)SC(Nc3ccc(C(=O)O)cc3)C2=O)cc1C (configuration not stated)	none
COc1ccccc1NC(=S)NNC(=O)NNC(=S)Nc1ccccc1OC	Dicer processing 4.4
COC(=O)c1ccc(C2c3c(oc4ccccc4c3=O)C(=O)N2c2ccccn2)cc1 (configuration not stated)	none
COc1ccc(N2C(=O)CC(N3CCCCC3)C2=O)cc1 (configuration not stated)	none
Cn1c2c(c(=O)[nH]c1=O)C(c1ccccc1)C1=C(N2)c2ccccc2C1=O (configuration not stated)	Dicer processing 3
COC(=O)c1ccc(C2Oc3ccccc3C3CC(c4ccccc4O)=NN32)cc1 (configuration not stated)	none
COc1ccc(OCC(O)Cn2c(C)[n+](C)c3ccccc32)cc1 (configuration not stated)	Dicer processing 3.8
O=C(c1ccccc1)c1cc2c(cc1Br)OCCO2	none
CCCCCC(=O)Nc1nc2c(s1)Cc1ccccc1-2	none
Nc1nnc(SCC(=O)Nc2ccccc2)s1	none
C/C(=N\N=C1/NC(=O)CS1)c1ccc(Cl)s1	none
COc1ccc(C2CC(C(F)(F)F)n3ncc(C(N)=O)c3N2)cc1 (configuration not stated)	none
COc1ccccc1N1CCN(C(=O)C(C)Oc2ccnc3c(C)ccc(C)c23)CC1 (configuration not stated)	Dicer processing 3.6
CCOC(=O)c1oc2ccccc2c1CSc1ccccn1	none
CCC(=O)Nc1nonc1-c1nc2ccccc2n1CCC(C)C	none
CN1CCN(C(=O)Oc2ccccc2)CC1	Dicer processing 3.8
COc1nccnc1NS(=O)(=O)c1ccc(NCc2cc(Br)ccc2O)cc1	Dicer processing 6.3
O=C(Nc1ncc(Cc2ccc(F)cc2)s1)c1ccc(Br)cc1	Dicer processing 4.1
Cn1nc(C(F)(F)F)c(-c2ccc(Br)cc2)c1NC(=O)c1ccccc1	none
COCCn1c2c(c(=O)[nH]c1=O)C(c1ccccc1Cl)C1=C(N2)c2ccccc2C1=O (configuration not stated)	none
CCCc1cc2c(=O)c(-c3ccc4c(c3)OCCO4)coc2cc1O	none
COC(OC)c1ccc2c(N)c(C(=O)Nc3ccccc3)sc2n1	none
COc1cccc2c1OC(c1ccc(F)cc1)C([N+](=O)[O-])=C2 (configuration not stated)	Dicer processing 3.9
CCOc1ccc(S(=O)(=O)N2CN3CCN(C3)C2)cc1	Dicer processing 3.2
CCn1ccnc1C(O)c1ccc(OC)c(OC)c1 (configuration not stated)	none
O=C(CSC1CS(=O)(=O)c2cc([N+](=O)[O-])ccc21)NNC(=O)c1ccccc1Cl (configuration not stated)	none
CCOC(=O)c1c(O)c(O)c(C(=O)OCC)n1-c1ccccc1	none
CSCCC(NC(=O)c1ccc(C(F)(F)F)cc1)C(=O)NN (configuration not stated)	none
CCOC(=O)c1cnn(-c2nc(-c3cccc(C(F)(F)F)c3)cs2)c1C(F)(F)F	none
CCOC(=O)c1c(C)n(C)c2ccc(O)cc12	none
Cn1c2c(c(=O)[nH]c1=O)C(c1ccc(Cl)cc1)C1=C(N2)c2ccccc2C1=O (configuration not stated)	none
O=[N+]([O-])c1cnc(Sc2nnc(-c3ccco3)n2-c2ccc(OCc3ccccc3)cc2)s1	none
Cc1ccc2c(c1)-c1cc(C)nn1C(c1ccc(C(=O)O)cc1)N2 (configuration not stated)	none
COc1ccc2c(c1OC)C(=O)OC2NC(=O)c1cnn(-c2ccccc2)c1N (configuration not stated)	none
CC(C)(C)OC(=O)NC(COCc1ccccc1)C(=O)NCc1ccccc1 (configuration not stated)	none
COc1cc(NC(=O)N2c3ccccc3Sc3ccccc32)c(C(=O)O)cc1OC	none
Nc1ccc(Cc2nc3ccccc3[nH]2)cc1	none
Cc1ccnc(NC(c2cccc(F)c2)c2ccc3cccnc3c2O)c1 (configuration not stated)	Dicer processing 11
Cc1ccc(S(=O)(=O)CC(C)N2CCCCC2)c(S(=O)(=O)CC(C)N2CCCCC2)c1 (configuration not stated)	none
COc1cc(OC)cc(N2C(=O)C3CC(C)=C(C)CC3C2=O)c1 (configuration not stated)	none
Cc1ccc(-c2ccc(C)cc2[N+](=O)[O-])c([N+](=O)[O-])c1	none
Nc1nccnc1C(=O)NNC(=O)c1cccc(C(F)(F)F)c1	none
OCCCNc1ncnc2c1sc1nc(-c3ccccc3)c3c(c12)CCCC3	none
Cc1c(C)c(C)c(CS/C(N)=N/N)c(C)c1C	none
O=S(=O)(c1ccc(OC(F)(F)F)cc1)N1CCN(S(=O)(=O)c2cc(Cl)cc(Cl)c2)CC1	none
COc1ccc2sc(C)[n+](CC(O)CS(=O)(=O)[O-])c2c1 (configuration not stated)	none

High-throughput results from PubChem.
